Assay results taken from PubChem BioAssay AID720597 (Broad Institute, 2013).
Potency and affinity values are given separately. The source made the active and inactive calls.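 How the source made its calls: active means fitted half-maximal dose no more than twice the top valid tested dose, for compounds that lower signal; inconclusive means fit invalid, or curve flat with activity between -70 and -30; inactive means potency past limit, curve flat within ±30, or signal increasing.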

biological target: NAD-dependent protein deacylase sirtuin-5, mitochondrial (Homo sapiens) (UniProt Q9NXA8); assay: SIRT5 deacylase inhibitors, dose response, biochemical, fluorescence imaging, cherry-pick, set 6 (AID 720597); details: Purified SirT5, succinyl-peptide-AMC/trypsin fluorescence; series mostly up to 15 µM;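 further: lower AMC signal can also come from blocking the trypsin step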
Sequence (Q9NXA8 whole entry, looked up): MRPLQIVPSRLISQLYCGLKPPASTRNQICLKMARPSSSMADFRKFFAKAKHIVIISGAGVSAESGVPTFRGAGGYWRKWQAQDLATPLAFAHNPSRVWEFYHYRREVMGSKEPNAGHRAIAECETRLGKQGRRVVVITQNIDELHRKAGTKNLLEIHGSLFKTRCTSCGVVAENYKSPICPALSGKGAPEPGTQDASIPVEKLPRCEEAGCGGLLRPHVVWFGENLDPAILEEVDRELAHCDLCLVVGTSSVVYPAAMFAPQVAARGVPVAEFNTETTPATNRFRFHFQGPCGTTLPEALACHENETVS

Row | Structure (SMILES) | outcome
1 | O=C(NCC[C@@H]1CC[C@@H](NC(=O)C2CC2)[C@@H](CO)O1)c1cc(Cl)cc(Cl)c1 | inactive
2 | O=S(=O)(c1ccc(F)cc1)N1CCCCN2[C@H](CO)[C@@H](c3ccc(-c4ccccc4F)cc3)[C@H]2C1 | inactive
3 | C[C@@H]1CCCCO[C@@H](CN(C)CC2CCCCC2)[C@@H](C)CN([C@@H](C)CO)C(=O)c2cc(NS(=O)(=O)c3ccc(F)cc3)ccc2O1 | inactive
4 | COc1cccc(CN2[C@@H](CO)[C@H](c3ccccc3)C23CN(C(=O)C2CCCC2)C3)c1 | inactive
5 | C[C@@H]1CN([C@@H](C)CO)C(=O)c2cccc(NC(=O)c3ccncc3)c2O[C@H]1CN(C)Cc1ccccc1 | inactive
6 | COCC(=O)N1C[C@@H](C)[C@@H](OC)CN(C)C(=O)c2cc(NC(=O)c3cc(C)on3)ccc2OC[C@H]1C | inactive
7 | COCC#Cc1cnc2c(c1)C(=O)N([C@@H](C)CO)C[C@@H](C)[C@@H](CN(C)C(=O)c1ccc(F)cc1)O2 | inactive
8 | CO[C@@H](C(=O)N(C)C[C@H]1OCc2ccccc2-c2ccccc2C(=O)N([C@@H](C)CO)C[C@@H]1C)c1ccccc1 | inactive
9 | O=C(CN1CCOCC1)NCC[C@H]1CC[C@@H](NS(=O)(=O)c2ccc(Cl)cc2)[C@@H](CO)O1 | inactive
10 | COc1ccc(S(=O)(=O)Nc2ccc3c(c2)C(=O)N([C@H](C)CO)C[C@@H](C)[C@@H](CN(C)Cc2ccc(Cl)c(Cl)c2)O3)cc1 | inactive
11 | COc1ccc([Si](C)(C)[C@H]2[C@H](CCn3cc([C@H](O)c4ccccc4)nn3)O[C@@]3(C(=O)N(Cc4cccc(N5CCOC5=O)c4)c4ccccc43)[C@@H]2C)cc1 | inactive
12 | CO[C@@H]1CN(C)C(=O)c2ccc(NC(=O)Nc3ccccc3)cc2OC[C@@H](C)N(C(C)=O)C[C@H]1C | inactive
13 | C[C@H]1CN([C@@H](C)CO)C(=O)c2cc(NC(=O)Nc3ccc(C(F)(F)F)cc3)ccc2O[C@H]1CN(C)S(=O)(=O)c1ccc(Cl)cc1 | inactive
14 | C[C@@H]1CN([C@@H](C)CO)C(=O)c2cccc(NS(=O)(=O)c3cn(C)cn3)c2O[C@H]1CN(C)Cc1ccc(C(F)(F)F)cc1 | inactive
15 | C[C@H]1CN([C@@H](C)CO)C(=O)c2cccc(NC(=O)CCCCCC(=O)Nc3ccccc3N)c2O[C@@H]1CN(C)Cc1ccc(Oc2ccccc2)cc1 | inactive
16 | CNC[C@H]1Oc2ccc(NC(=O)Nc3ccc(F)cc3)cc2CC(=O)N([C@H](C)CO)C[C@@H]1C | inactive
17 | COc1ccc(S(=O)(=O)Nc2ccc3c(c2)CC(=O)N([C@@H](C)CO)C[C@H](C)[C@H](CN(C)Cc2ccc(C(F)(F)F)cc2)O3)cc1 | inactive
18 | CCS(=O)(=O)N1CC2(C1)CN(S(=O)(=O)c1cn(C)cn1)[C@@H](CO)c1[nH]c3cc(OC)ccc3c12 | inactive
19 | C[C@@H]1CN([C@H](C)CO)C(=O)c2cccc(N(C)C)c2O[C@@H]1CN(C)C(=O)NC1CCCCC1 | inactive
20 | C[C@H](CO)N1C[C@H](C)[C@H](CN(C)Cc2ccc(C(F)(F)F)cc2)Oc2ccc(NS(C)(=O)=O)cc2C1=O | inactive
21 | C[C@H](CO)N1C[C@H](C)[C@H](CN(C)CC2CCCCC2)Oc2ccc(NS(=O)(=O)c3ccc(Cl)cc3)cc2CC1=O | inactive
22 | COc1ccc(S(=O)(=O)Nc2ccc3c(c2)C(=O)N([C@@H](C)CO)C[C@@H](C)[C@@H](CN(C)S(=O)(=O)c2ccccc2)OCCCC[C@@H](C)O3)cc1 | inactive
23 | C/C=C/c1ccc([C@@H]2[C@H](CO)N(CC3CC3)C23CN(S(=O)(=O)CC)C3)cc1 | inactive
24 | C[C@@H]1CN([C@H](C)CO)S(=O)(=O)c2ccc(/C=C/c3ccccc3)cc2O[C@@H]1CN(C)C(=O)NC1CCCC1 | inactive
25 | C[C@@H]1CCCCO[C@@H](CN(C)Cc2ccc(C(F)(F)F)cc2)[C@H](C)CN([C@@H](C)CO)C(=O)c2cc(NS(=O)(=O)c3cccs3)ccc2O1 | inactive
26 | C[C@@H]1CN([C@@H](C)CO)C(=O)c2cc(-c3cccc(F)c3)cnc2O[C@@H]1CN(C)Cc1ccncc1 | inactive
27 | Cc1ccc(S(=O)(=O)N(C)C[C@H]2OCCCC[C@H](C)Oc3ccc(NS(=O)(=O)c4ccc(Cl)cc4)cc3C(=O)N([C@H](C)CO)C[C@H]2C)cc1 | inactive
28 | C[C@H](CO)N1C[C@H](C)[C@@H](CN(C)Cc2ccc(Oc3ccccc3)cc2)Oc2ccc(NS(=O)(=O)c3ccc(Cl)cc3)cc2CC1=O | inactive
